Compound activity from PubChem.
Most compounds without a hit are left out; they make up all but 12% or so of the library.
Sfp PPTase inh: qHTS Assay for Inhibitors of Bacillus subtilis Sfp phosphopantetheinyl transferase (PPTase) | 4'-phosphopantetheinyl transferase ffp (Bacillus subtilis), Q9F4F7 | Biochemical Sfp PPTase activity, qHTS | Potency, µM, for the others: largest response in the series, negative = inhibition, most hits filed as inhibitors | actives 3.5% (n = 310,000) | AID 1490, 2009;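 further: the enzyme is Sfp with the accession as filed and its product quenches rhodamine fluorescence; 0% = enzyme reaction without inhibitor and -100% = no enzyme wells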
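Fluorescence-quenching assay: 15 nM Sfp-PPTase preincubated 15 min at room temperature with compound, then 5 uM rhodamine-CoA and 12.5 uM BHQ-2-labelled YbbR peptide added. Fluorescence (ex 525/em 598 nm) read at start and after 30 min; difference gives rate.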
G9a block: qHTS Assay for Inhibitors of Histone Lysine Methyltransferase G9a. Histone-lysine N-methyltransferase EHMT2 (Homo sapiens), Q96KQ7. Potency, µM (highest dose often 102 µM), for the others: at the top dose activity, negative = inhibition, actives largely listed as inhibitors. G9a H3K9 monomethylation, AlphaScreen, 2 h. AID 504332, 2011. actives 8.8% (n = 350,000); further: on the % scale 0 is the no-effect control and ±100 the full control effect; nearly all actives have a fitted effect of over 75% in size
Target sequence (Q96KQ7 913-1193 limits assumed): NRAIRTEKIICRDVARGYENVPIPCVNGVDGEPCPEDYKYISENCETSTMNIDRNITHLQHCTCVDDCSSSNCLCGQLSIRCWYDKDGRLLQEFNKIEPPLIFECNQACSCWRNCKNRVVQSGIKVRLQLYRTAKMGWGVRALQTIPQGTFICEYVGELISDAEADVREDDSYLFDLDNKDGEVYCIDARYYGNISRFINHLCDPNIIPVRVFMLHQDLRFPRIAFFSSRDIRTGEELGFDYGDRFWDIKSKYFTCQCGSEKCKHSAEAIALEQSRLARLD
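Using a bead-based AlphaScreen, monomethylated H3K9 product from 2 h room-temperature reactions (G9a 20 nM, peptide 500 nM, SAM 20 uM) was detected with 0.5 ug/mL rabbit anti-H3K9me1 antibody.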
JMJD2A Tudor inh: qHTS Assay for Inhibitors of JMJD2A-Tudor Domain. Lysine-specific demethylase 4A (Homo sapiens), O75164. actives 4.4% (n = 390,000). AlphaScreen JMJD2A-Tudor / H3K4me3 peptide binding. Potency, µM (series often up to 114 µM), for the others: at the top dose activity change, negative = inhibition, most hits filed as inhibitors; further: on the % scale 0 is the no-effect control and ±100 the full control effect; nearly all actives have a fitted effect of over 50% in size
BAZ2B block: qHTS Assay for Inhibitors of BAZ2B; actives 4.4% (n = 360,000); AlphaScreen BAZ2B-H3K14Ac peptide displacement; Bromodomain adjacent to zinc finger domain protein 2B (Homo sapiens), Q9UIF8; Potency, µM (doses to about 114 µM), for inactives: at the top dose activity change, negative = inhibition, usual class: inhibitors; AID 504333, 2011; further: on the % scale 0 is the no-effect control and ±100 the full control effect; nearly all actives have a fitted effect of over 60% in size
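Protein-peptide AlphaScreen: BAZ2B 50 nM, b-H3K14Ac 50 nM, 1x PBS pH 7.4 + 0.01% Tween-20. Preincubation 30 min RT; cpd 30 min RT (top 110 uM); beads 20 min RT, light-protected.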
HP1b chromo inh: HTS for Inhibitors of HP1-beta Chromodomain Interactions with Methylated Histone Tails. Potency, µM (titrated, usually from 114 µM), without a hit: at the highest dose activity change, negative = inhibition, hits mostly inhibitors. Chromobox protein homolog 1 (Homo sapiens), P83916. actives 0.56% (n = 390,000). AlphaScreen HP1-beta / biotin-H3K9me3 peptide binding. AID 540317, 2011; further: nearly all actives have a fitted effect of over 70% in size
Target sequence (P83916 whole entry, looked up): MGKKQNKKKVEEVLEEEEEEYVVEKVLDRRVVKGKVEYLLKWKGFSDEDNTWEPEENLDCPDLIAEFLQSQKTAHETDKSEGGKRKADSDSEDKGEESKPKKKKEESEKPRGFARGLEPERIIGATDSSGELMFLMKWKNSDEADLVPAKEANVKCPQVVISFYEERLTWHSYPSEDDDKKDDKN
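AlphaScreen: HP1-beta (50 nM) preformed 30 min with biotin-H3(1-18)K9me3 peptide (50 nM) in PBS pH 7.4, 0.01% Tween-20. Compound added for 30 min at RT, then streptavidin donor/nickel chelate acceptor beads (10 ug/mL) for 30 min.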
* marks the source's active call; other numbers are inactive results; ? = inconclusive; . = no result shown; [ ] = another dose, or the depositor's remark. The call rests on the fitted dose curve; in most records, active means well fitted curve in the direction sought with a large enough effect; inconclusive means small, poorly fitted or top-dose-only effect, or another doubt; inactive means no such curve, though single readings can be large; an effect the other way counts as inactive or inconclusive. Potency means the concentration at half of the fitted maximal effect.

SMILES | Sfp PPTase inh | G9a block | JMJD2A Tudor inh | BAZ2B block | HP1b chromo inh
CC(C)OC(=O)c1sc2nc(-c3ccccc3)ccc2c1N | -18% | . | 19% | 5% | 44%
Cc1cn(C(=O)c2ccccc2)c(=S)n1-c1ccc(Cl)cc1 | 10% | 1%[59 µM] | -4% | -21% | 21%
CC(=O)NS(=O)(=O)c1ccc(NC(=O)c2cc3c(=O)n4ccccc4nc3s2)cc1 | 38% | . | -21% | -32% | 47%
O=C(O)c1c[nH]ccc1=O | -14% | ? | 7.1µM* | ? | -32%
C=CCn1c(-c2csc(-c3ccccc3)n2)n[nH]c1=S | -25% | 1.8µM* | -18% | 1% | 34%
CCN1CCN(c2ccc(S(=O)(=O)N3CCCCC3)cc2NC(=O)C(C)Oc2ccc(F)cc2)CC1 (stereo not drawn) | . | ? | ? | ? | -14%
COc1cc(OC)c(OC)cc1CN1CCc2ccccc2C1 | -6% | 13µM* | 56µM* | ? | ?
CCCS(=O)(=O)N1CCCC(C(=O)N2CCC(Cc3ccccc3)CC2)C1 (stereo not drawn) | -3% | 14%[12.7 µM] | -3% | -6% | 29%
CC(=O)N1c2ccc3ccccc3c2C2C=CCC2C1c1ccc(Br)cc1 (stereo not drawn) | -25% | ? | . | ? | .
CSc1ccccc1NC(=O)c1noc(C)c1[N+](=O)[O-] | 45µM* | 35µM* | -23% | -17% | 5%
COc1ccc(S(=O)(=O)N2CCCCCC2)cc1NC(=O)CN1C(=O)NC(C)(c2ccccc2)C1=O (stereo not drawn) | . | 16µM* | -14% | -1% | 33%
CCOC(=O)C1=C(C)N(c2ccc(C)cc2)C(=O)/C1=C\c1ccc(O)c(OC)c1 | 45µM* | . | 8.9µM* | 45µM* | ?
COc1ccccc1CNC(=O)CCn1cnc2ccccc2c1=O | . | 16µM* | 56µM* | 50µM* | ?
CCOc1ccc(S(=O)(=O)NNS(=O)(=O)c2ccc(C)cc2C)cc1 | 79µM* | 3.5µM* | -18% | -24% | 43%
COc1ccc(NC(=S)NNC(=O)c2ccccc2OC(F)F)cc1 | 3% | ? | -20% | 0% | 5%
CCn1cc(C(=O)N2CCc3ccccc32)c(=O)c2cc(S(=O)(=O)N3CCCCCC3)ccc21 | -2% | ? | -16% | 1% | -2%
O=C(CCc1nc(-c2cccs2)no1)Nc1ccc([N+](=O)[O-])cc1 | . | 3%[59 µM] | -18% | -12% | 19%
O=c1[nH]c(=S)c2[nH]c(=S)n(-c3ccccc3)c2[nH]1 | . | . | 20µM* | . | ?
COc1ccc(-n2c(CCC(=O)O)ccc2-c2ccccc2)c(OC)c1 | . | 8.9µM* | ? | ? | 27%
O=C(O)c1ccc(NC(=S)NC(=O)c2cncc(Br)c2)cc1 | -25% | 40µM* | -8% | ? | -1%
Cc1c(C(=O)N(C)c2cccc(C(F)(F)F)c2)sc2nc3n(c(=O)c12)CCCCC3 | . | 14µM* | ? | 32µM* | 83%
OCCC1CN(Cc2ccccc2O)CCN1CCCc1ccccc1 (stereo not drawn) | 19% | ? | -12% | 1% | 24%
COc1ccc(N=C2SCC(=O)N2c2ccc(OC)cc2)cc1 | -1% | 0% | -18% | 5% | 18%
CC1=C(C)/C(=N/OC(=O)c2cccc([N+](=O)[O-])c2)C=CC1=O | 18% | 10µM* | -29% | -23% | 10%
COc1ccc(N2CCN(C(=O)CCCOc3cc(=O)n(C)c4ccccc34)CC2)cc1 | -5% | 79µM* | ? | ? | -6%
C[C@@H](NCCCn1ccc(NC(=O)OCc2ccccc2)nc1=O)c1cccc2ccccc12 | . | . | -23% | . | 13%
CN(C)c1ccc(C=NC(CO)C(O)c2ccc([N+](=O)[O-])cc2)cc1 (stereo not drawn) | 9% | 13% | -5% | -14% | 6%
Cc1ccc(CNC(=O)c2ccc3c(=O)[nH]c4c(C(=O)NCC5CCCO5)sc(=S)n4c3c2)cc1 (stereo not drawn) | ? | ? | ? | 35µM* | -38%
